SENP7 inh: inhibitors of human SENP7 protease | Q9BQF6 | recombinant SENP7, Z-RLRGG-aminoluciferin luminescence, 40 min | inhibition, % at 5 µM | actives 1.5% (n = 330,000);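 active = inhibition above about 50% at the single test dose, limit read from the data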;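 note: plate controls were DMSO with enzyme for no effect and no enzyme buffer wells for full effect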
SENP6 block: blocks the human protease SENP6 | Q9GZR1 | Recombinant SENP6 catalytic domain, aminoluciferin luminescence | inhibition, % at 10 µM | actives 1.8% (n = 330,000) | AID 2599;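 active = inhibition above about 50% at the single tested dose, limit read from the data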;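 note: plate controls were DMSO wells with enzyme for no effect and DMSO wells lacking enzyme for full effect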
Target sequence (Q9GZR1 628-1112 limits assumed): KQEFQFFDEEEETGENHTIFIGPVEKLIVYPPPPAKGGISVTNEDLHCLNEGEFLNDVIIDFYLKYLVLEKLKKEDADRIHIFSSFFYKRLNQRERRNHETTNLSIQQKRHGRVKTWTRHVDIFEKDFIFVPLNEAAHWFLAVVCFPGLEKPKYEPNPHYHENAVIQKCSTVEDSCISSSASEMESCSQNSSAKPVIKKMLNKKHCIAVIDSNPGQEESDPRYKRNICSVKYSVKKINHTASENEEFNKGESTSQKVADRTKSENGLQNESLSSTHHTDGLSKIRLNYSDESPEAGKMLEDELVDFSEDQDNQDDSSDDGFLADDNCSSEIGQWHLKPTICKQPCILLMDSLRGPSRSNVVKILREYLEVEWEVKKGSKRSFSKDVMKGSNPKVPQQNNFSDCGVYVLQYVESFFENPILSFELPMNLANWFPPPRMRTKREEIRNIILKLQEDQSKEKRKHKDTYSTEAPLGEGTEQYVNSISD
SENP8 block-1: SENP8 protease inhibition; Q96LD8; purified SENP8, Z-RLRGG-aminoluciferin cleavage, luminescence; inhibition, % at 10 µM; actives 1.2% (n = 330,000); AID 2540; in the data active = inhibition above about 50%
SENP8 block-2: blocks human SENP8 cleavage of Nedd8 substrate; inhibition, % at 20 µM; actives 0.64% (n = 360,000); recombinant SENP8, Nedd8 substrate fluorescence; AID 602440; Q96LD8; in the data active = inhibition mostly above about 40%, no sharp cut-off; inactive = mostly below about 27%
LGR2 antag: blocks bursicon-induced cAMP signaling via Drosophila LGR2; AID 720647; actives 0.35% (n = 380,000); HEK293 LGR2, CRE-luciferase, bursicon-stimulated, 4 h; inhibition, % at 9.99 µM;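 active = drop in luminescence signal, shown as inhibition above about 50% in the replicate tests, limit read from the data, passing the limit was not always enough; inconclusive = probably only some replicates passing the limit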;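 note: agonist challenge used bursicon conditioned medium at about half maximal strength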
HSP90 inh: HSP90 refolding inhibition in rabbit reticulocyte lysate; inhibition, % at 5.6 µM; actives 0.91% (n = 290,000); luciferase refolding luminescence, 3 h;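 active = inhibition above the screen-wide mean plus 3 SD, computed separately per campaign, cut at about 16% in these data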;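 note: 0% = DMSO wells and 100% = 60 µM geldanamycin wells; inhibitors lower the luminescence because luciferase stays unfolded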
Starred values were filed as active, the others as inactive; u = inconclusive; x = no result given. Sampled rows, rich in hits. Any-hit rate of the full collection: about 2.3%.

SMILES	SENP7 inh	SENP6 block	SENP8 block-1	SENP8 block-2	LGR2 antag	HSP90 inh
O=C(Nc1nc2c(s1)CCCC2)c1cccs1	96*	95*	92*	-37	x	13
O=C1c2ccccc2C(=O)c2c1oc(C(F)(F)F)c2C(=O)c1ccccc1	50	77*	59*	73*	x	-1
Cc1cccn2c(=O)c3cc(S(=O)(=O)c4ccc(F)cc4)c(=N)n(Cc4ccco4)c3nc12	-8	-8	-5	-422	53*	4
CCN(CC)c1ccc(/C=c2\sc3nnc(-c4ccccc4Cl)n3c2=O)cc1	3	2	7	61*	x	1
COc1ccc(CNC(=O)C[C@@H]2C[C@H]3c4cc(NC(=O)C5CCC5)ccc4O[C@H]3[C@H](CO)O2)cc1	x	x	x	x	-9	x
CC[N+]1=C(C)C(C)(C)c2cc(C)ccc21	12	4	3	-3	56*	4
C[n+]1c2n(c3ccccc31)N=C(c1cc(C(C)(C)C)c(O)c(C(C)(C)C)c1)CS2	5	-14	-7	20	86*	0
Nc1nc(-c2ccccc2)c(N=Nc2ccccc2Cl)s1	-5	-11	-7	66*	5	-3
CCC(=O)N1C[C@@H](C)[C@@H](OC)CN(C)C(=O)c2cc(NC(=O)CC(F)(F)F)ccc2OC[C@@H]1C	x	x	x	x	16	x
Cc1ccc(S(=O)(=O)N[C@H]2C=C[C@@H](CC(=O)N3CCN(c4ccccc4)CC3)O[C@H]2CO)cc1	x	x	x	x	-1	x
COc1ccc(N2C(=O)C(C)(C)C2c2c(O)ccc3ccccc23)cc1 (stereo not drawn)	-1	-16	-9	-26	-6	17*
CCCC(C)C(=O)Nc1nc(C)c(-c2csc(Nc3ccccc3OC)n2)s1 (stereo not drawn)	6	6	1	-195	-19	1
CCC(=O)Nc1ccc2c(c1)OC[C@H](C)N(Cc1ccccc1C(=O)O)C[C@H](C)[C@@H](OC)CN(C)C2=O	x	x	x	x	-3	x
c1ccc(-c2ncc(CSc3nncn3-c3ccccc3)s2)cc1	6	7	2	10	-6	-7
O=c1c2ccccc2cnn1CCOc1ccccc1	93*	92*	92*	8	86*	68*
CCOC(=O)/C(C#N)=C/c1cc(C)n(-c2ccc(Br)cc2)c1C	-1	-14	-2	x	x	-3
CN(C)C(=O)[C@H]1[C@H](CO)[C@H]2Cn3c(ccc(-c4ccncc4)c3=O)[C@@H]1N2CC1CCCC1	x	x	x	x	-7	x
O=c1c2c([nH]c3ccc(Br)cc13)CCCC2	3	-6	3	1	x	x
CC[C@H](CO)Nc1nc(Nc2cccc(Cl)c2)c2ncn(C(C)C)c2n1	2	-16	0	-185	58*	x
O=C(N(c1ccccc1)c1ccccc1)N(c1ccccc1)c1ccccc1	0	-29	-7	-13	x	8
C[C@H]1CN([C@@H](C)CO)C(=O)c2cc(NC(=O)CCCCCC(=O)Nc3ccccc3N)ccc2O[C@@H]1CN(C)S(=O)(=O)c1ccc(F)cc1	x	x	x	x	-3	x
CCCN1[C@@H]2c3ccc(C4=CCCCC4)c(=O)n3C[C@@H]2[C@@H](CO)[C@@H]1C(=O)NCCCN(C)C	x	x	x	x	5	x
CCOC(=O)c1ccc(-c2ccc(/C=N/NC(=O)CN(c3ccccc3Br)S(C)(=O)=O)o2)cc1	0	-5	-10	-403	-60	16*
Cc1cccc(NC2=C(NC(=O)c3ccccc3)C(=O)c3ccccc3C2=O)c1	17	43	18	76*	19	6
COc1cccc(N=Nc2c(N)[nH]n3c(=O)cc(-c4ccccc4)nc23)c1	12	23	16	65*	x	1
SMILES	SENP7 inh	SENP6 block	SENP8 block-1	SENP8 block-2	LGR2 antag	HSP90 inh
CCNC(=O)C[C@H]1CC[C@H]2[C@@H](COC[C@H](O)CN2C(=O)Nc2ccc3c(c2)OCO3)O1	x	x	x	x	-11	x
CCCC#Cc1cnc2c(c1)C(=O)N([C@@H](C)CO)C[C@H](C)[C@@H](CN(C)Cc1ccc3c(c1)OCO3)O2	x	x	x	x	-8	x
COc1ccc(-c2cnc3c(c2)C(=O)N([C@H](C)CO)C[C@H](C)[C@H](CN(C)C(=O)Cc2ccccn2)O3)cc1	x	x	x	x	-9	x
C[C@@H]1CCCCO[C@@H](CN(C)C)[C@H](C)CN([C@H](C)CO)C(=O)c2cc(NS(=O)(=O)c3ccc(F)cc3)ccc2O1	x	x	x	x	21	x
Nc1nc(-c2ccccc2)cs1	-13	0	-15	14	x	5
Cc1cccc(N2C(=O)CC(N3CCN(Cc4ccc5c(c4)OCO5)CC3)C2=O)c1 (stereo not drawn)	-1	-22	-4	5	x	2
O=[N+]([O-])C1=CC=C2C(=NC3(CCCCC3)N2O)C1=NC1CCCCC1	11	-10	10	26	3	-5
CS(=O)(=O)c1ccc(C(=O)NCCN2C(=O)S/C(=C\c3cccnc3)C2=O)cc1[N+](=O)[O-]	-5	-7	-11	5	69*	1
COc1ccc(/C=C/c2nc(-c3ccccc3O)n[nH]2)cc1	95*	96*	93*	-58	5	-3
CO[C@@H]1CN(C)C(=O)c2ccc(NC(C)=O)cc2OC[C@H](C)N(Cc2ccc(F)cc2)C[C@H]1C	x	x	x	x	11	x
Cc1c(NC(=S)N/N=C/c2ccc([N+](=O)[O-])cc2O)c(=O)n(-c2ccccc2)n1C	-4	0	2	40*	-12	-1
O=C(Nc1ccccc1Cl)c1ccccc1Cl	12	-8	-10	15	4	-3
Cc1[nH]n(-c2ccccc2)c(=O)c1C(C[N+](=O)[O-])c1ccccc1Cl (stereo not drawn)	47	19	0	64*	x	0
C[C@H](CO)N1C[C@H](C)[C@@H](CN(C)C(=O)C2CC2)Oc2cc(C3=CCCCC3)ccc2S1(=O)=O	x	x	x	x	-1	x
CN(C)c1ccc(C=c2c3ccccc3n3c2c2c([n+]3C)CCCC2)cc1	x	x	x	-103	32*	x
O=S(=O)(c1ccccc1F)N1CC[C@H]2[C@H](CO)Nc3ccc(-c4cccc(F)c4)cc3[C@H]21	x	x	x	x	-14	x
C[C@H](CO)N1C[C@H](C)[C@H](CN(C)C(=O)Nc2ccc3c(c2)OCO3)Oc2ccc(NC(=O)Nc3ccc4c(c3)OCO4)cc2CC1=O	x	x	x	x	-5	x
C=C[C@]1(C)C=C2CCC3[C@](C)(CCC[C@@]3(C)C(=O)O)C2CC1 (stereo partly drawn)	8	6	6	60*	x	x
C[C@H](CO)N1C[C@H](C)[C@H](CN(C)C(=O)NC2CCCCC2)Oc2ccc(NC(=O)Cc3cn(C)c4ccccc34)cc2CC1=O	x	x	x	x	15	x
C/C(=N\NC(=O)c1cc2ccccc2cc1O)c1ccccn1	72*	95*	89*	-4	-9	4
CC(C)C(=O)Nc1cccc(-c2cn3ccccc3n2)c1	-1	-2	-3	-21	0	16*
O=C(N=Nc1c(O)[nH]c2ccccc12)c1ccc2c(c1)OCO2	91*	66*	46	26	-6	-2
Cc1ccc(C(=O)NN2C(=O)/C(=C/c3cn(C)c4ccccc34)SC2=S)cc1	x	x	x	42*	-1	5

Screens: PubChem, several laboratories
